The record followed here is PubChem BioAssay AID1256 (The Scripps Research Institute Molecular Screening Center, 2008).

Some of the results follow. Active and inactive are the calls of the source. Rule as the data show it: active = inhibition above about 20%; inactive = the rest.

Neuropeptide Y receptor type 1 (Homo sapiens), sequence (P25929 whole entry, looked up): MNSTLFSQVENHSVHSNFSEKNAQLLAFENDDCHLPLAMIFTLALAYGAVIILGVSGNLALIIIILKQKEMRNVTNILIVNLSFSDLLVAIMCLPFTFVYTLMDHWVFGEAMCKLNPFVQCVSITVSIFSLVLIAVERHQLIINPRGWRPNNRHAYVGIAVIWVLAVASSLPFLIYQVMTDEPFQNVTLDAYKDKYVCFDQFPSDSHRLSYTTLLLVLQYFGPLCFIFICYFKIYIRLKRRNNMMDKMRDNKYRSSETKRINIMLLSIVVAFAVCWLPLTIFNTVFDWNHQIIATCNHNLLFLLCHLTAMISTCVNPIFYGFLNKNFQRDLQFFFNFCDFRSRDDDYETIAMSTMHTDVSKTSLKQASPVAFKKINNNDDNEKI

This assay has as its target Neuropeptide Y receptor type 1 (Homo sapiens) (UniProt P25929). The experiment in a line: blockade of human NPY-Y1 in cells – counter-screen for NPY-Y2 antagonist project (AID 1256).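 Also: cells challenged with NPY then isoproterenol with cAMP sensed through a CNG channel.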 As to conditions: cell-based NPY-Y1 antagonism counterscreen; at 3.6 µM; hits give high values.
Broadly, the inhibition is the change of the read-out against control, counted positive when it falls. Take `O=C(Nc1nnc(SCc2c(Cl)cccc2Cl)s1)C1CCCO1` (centres undefined): the inhibition was 12.1% (inactive).
The same measure for `Cc1cccc(OCC(O)Cn2c(=N)n(CCN3CCOCC3)c3ccccc32)c1` (centres undefined): 4.2% (inactive).
The value for `COc1ccc(/C=C/C(=O)NC(=S)NN2CCCCC2c2cccnc2)cc1` (centres undefined) was 29.1% (active); that for `CCCCC(O)(CCCC)C(=O)NN(C(=O)CCl)c1ccccc1` was 7.18% (inactive); that for `Cc1ccccc1OC(=O)Cn1c(C(F)(F)F)nc2ccccc21` was 7.05% (inactive).
Consider `Cc1ccc(CCC(=O)Nc2ncc(Cc3cc(Cl)ccc3Cl)s2)o1`, for which the inhibition was 18.8% (inactive).
With `C=CCNCCCCOc1ccccc1`, the inhibition was -1.26% (inactive).
The same measure for `COc1ccc(-c2nc3ccccc3n2CCC(C)C)cc1OC`: 8.19% (inactive); for `Cc1ccc(C2=NN(C)c3nc4ccccc4n3C2)cc1`: 8.4% (inactive).
The same measure for `CN(C)Cc1ccc(F)cc1Sc1cc(Cl)ccc1Cl`: 11.3% (inactive); for `COc1ccc(/C(N)=N/OC(=O)CCCc2ccccc2)cc1`: 6.54% (inactive); for `COC(=O)c1ccc(CSc2nc3cc(Cl)ccc3o2)cc1`: 11.2% (inactive).
The value for `CC12CN(Cc3ccccc3)CC(C)(CN(Cc3ccccc3)C1)C2=NO` was 13.2% (inactive); that for `CCOc1ccc(C(O)Cn2c(=N)n(CCN3CCCCC3)c3ccccc32)cc1` (centres undefined) was 13.1% (inactive).
With `O=S(=O)(Cc1cc(Sc2ccccc2)nc(-c2ccccc2)n1)c1ccccc1`, the inhibition is 11.8% (inactive).
For the compound `Cc1ccc(NC(=O)CN2CCC3(O)CCCCC3C2c2ccc3c(c2)OCO3)c(C)c1` (centres undefined), the inhibition was 5.96% (inactive).
Consider `Cc1ccccc1N1CCN(CCCOc2ccc3c(C)cc(=O)oc3c2)CC1`, for which the inhibition was 19.3% (inactive).
The value for `Cc1ccc(S(=O)(=O)N(Cc2ccc(Cl)cc2)c2ccccc2C(=O)NCc2cccnc2)cc1` was 28.4% (active); that for `N=c1n(Cc2ccc(Cl)cc2)c2ccccc2n1CC(O)c1ccco1` (centres undefined) was 13.8% (inactive); that for `COc1ccc(NC(=O)/C(Cl)=C(/Cl)S(=O)Cc2ccc(C)cc2)cn1` (centres undefined) was 42.1% (active).
The same measure for `COc1cccc(-c2ccc(C#N)c(SCC(=O)NCCc3ccc(Cl)cc3)n2)c1`: 9.97% (inactive); for `CCOc1ccc(S(=O)(=O)N/N=C(\C)c2ccc(Cl)c(Cl)c2Cl)cc1`: 17.7% (inactive); for `O=C(Oc1ccccc1)Oc1ccc2c(c1)oc(=O)c1ccccc12`: 3.68% (inactive).
The value for `N#Cc1ccc(C(c2nnnn2CCc2ccccc2)N2CCCCCC2)cc1` (centres undefined) was 7.96% (inactive); that for `Cc1cc(C(=O)OCC(=O)N2c3ccccc3NC(=O)C2(C)C)c(C)n1-c1ccccc1` was 5.21% (inactive).
With `O=C(CC(O)(C(F)(F)F)C(F)(F)F)Nc1ccc(Cl)c(Cl)c1`, the inhibition was 20.5% (active).
`N#Cc1ccc(N2Cc3ccccc3/C2=N/C(=O)Nc2ccc(Cl)cc2)cc1`: the inhibition is 100% (active).
Turning to `CCOC(=O)C(C)Sc1nc2ccccc2c(=O)n1CC1CCCCC1` (centres undefined), the inhibition was 7.75% (inactive).
The same measure for `CCCc1nc(SCC(=O)Nc2ccccc2OC)c2c(=O)n(C)c(=O)n(C)c2n1`: 20.6% (active).
The value for `O=C1CC(c2cccc(Cl)c2)CC(O)=C1C=Nc1ccccc1` (centres undefined) was 17.3% (inactive).
The value for `COc1ccc(-c2noc(COc3ccc(Cl)c(C)c3)n2)cc1` was 13.3% (inactive).
Turning to `c1ccc(-c2cc3c(NCC4COc5ccccc5O4)ncnc3s2)cc1` (centres undefined), the inhibition was 19.3% (inactive).
`Cc1cc(C)nc(-n2ncc3c2CC(c2ccc(C(C)C)cc2)CC3=O)n1` (centres undefined): the inhibition is 20.4% (active).
The same measure for `CCCCCNC(=O)Cc1ccc(OC)cc1`: 1.16% (inactive).
